Compounds with a hit are over-represented: about 3.6% of the library has one in this group of screens.
Peg3 prom inh: Peg3 promoter-driven luciferase inhibitors, primary screen, cell-based, HeLa, luciferase luminescence; HeLa PEG-Prom luciferase reporter, overnight; inhibition, % at 20 µM; 360,000 tested, 1.7% active; AID 588405, 2011;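 active means inhibition of at least 50% at 20 µM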
Mdm2 MdmX PPI: inhibitors of human Mdm2-MdmX association, primary screen, cell-based, luminescence, split luciferase, SaOS-2, uHTS. Protein Mdm4 (Homo sapiens) + E3 ubiquitin-protein ligase Mdm2 (Homo sapiens), …. SaOS-2 split-luciferase Mdm2/MdmX complementation. inhibition, % at 8 µM. 330,000 tested, 3% active. AID 485346, 2010;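 active means inhibition of at least 50% at 8 µM in the primary screen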
Target sequence (O15151 whole entry, looked up): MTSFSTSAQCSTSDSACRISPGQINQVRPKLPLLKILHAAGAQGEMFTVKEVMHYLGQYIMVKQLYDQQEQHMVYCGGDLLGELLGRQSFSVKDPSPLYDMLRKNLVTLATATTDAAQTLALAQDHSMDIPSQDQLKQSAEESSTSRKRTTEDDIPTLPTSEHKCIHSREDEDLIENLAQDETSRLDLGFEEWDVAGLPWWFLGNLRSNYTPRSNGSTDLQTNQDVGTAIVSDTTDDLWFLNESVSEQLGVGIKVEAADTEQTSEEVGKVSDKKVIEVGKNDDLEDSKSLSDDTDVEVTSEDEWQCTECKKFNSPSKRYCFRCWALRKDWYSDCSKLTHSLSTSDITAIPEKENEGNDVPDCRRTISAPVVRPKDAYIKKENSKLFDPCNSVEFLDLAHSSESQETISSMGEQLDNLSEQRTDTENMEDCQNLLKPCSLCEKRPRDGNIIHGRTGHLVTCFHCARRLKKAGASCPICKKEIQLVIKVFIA
Target sequence (Q00987 whole entry, looked up): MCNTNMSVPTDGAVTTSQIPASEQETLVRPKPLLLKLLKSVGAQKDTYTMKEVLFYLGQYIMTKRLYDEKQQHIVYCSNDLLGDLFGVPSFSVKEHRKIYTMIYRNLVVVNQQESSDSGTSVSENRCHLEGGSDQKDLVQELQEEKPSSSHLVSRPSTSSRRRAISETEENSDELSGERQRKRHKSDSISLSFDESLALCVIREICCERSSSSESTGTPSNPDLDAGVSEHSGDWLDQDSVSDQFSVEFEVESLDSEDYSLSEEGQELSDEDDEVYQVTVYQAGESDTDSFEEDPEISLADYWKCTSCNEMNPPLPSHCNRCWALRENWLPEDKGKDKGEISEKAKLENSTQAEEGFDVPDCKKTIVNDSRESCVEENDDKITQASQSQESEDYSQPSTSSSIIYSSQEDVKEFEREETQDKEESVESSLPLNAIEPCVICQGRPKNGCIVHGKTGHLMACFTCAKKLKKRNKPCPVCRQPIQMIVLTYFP
KKLEB cytotox: cytotoxicity in KKLEB CF airway cells, primary screen, cytotoxicity control for CF NF-kB inhibitor project, cell-based, uHTS, fluorescence assay plates. KKLEB CF airway cells viability, ATPlite luminescence, overnight; active compounds read low; cells stimulated with P. aeruginosa culture filtrate. activity change (cytotoxicity), % at 5 µM. 360,000 tested, 0.36% active. AID 602141, 2011;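 active means corrected activity change at or below -50% at 5 µM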
HSP90 inh: HSP90 inhibitors, primary screen, cell lysate, luminescence. inhibition, % at 5.6 µM. Heat shock protein HSP 90 (rabbit reticulocyte lysate; luciferase refolding). 290,000 tested, 0.91% active. Rabbit reticulocyte lysate, luciferase refolding luminescence, 3 h;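 active means inhibition above the screen-wide mean plus 3 SD, computed separately per campaign, cut at about 16% in these data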;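 further: 0% = DMSO wells and 100% = 60 µM geldanamycin wells; inhibitors lower the luminescence because luciferase stays unfolded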
CF NFkB inh: inhibitors of PAF-induced NF-kB signaling, primary screen, cell-based, GFP fluorescence, uHTS; KKLEB NF-kB-GFP reporter, GFP fluorescence overnight; 360,000 tested, 0.86% active; inhibition, % at 5 µM;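 active means at least 50% inhibition at 5 µM, scaled per plate between neutral and stimulator controls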;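 further: PAF is a Pseudomonas aeruginosa culture filtrate used as stimulus; plate controls were PAF-stimulated DMSO wells for no effect and unstimulated DMSO wells for full effect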
LGR2 inh: inhibitors of bursicon-induced LGR2 CRE-luciferase signal, primary screen, cell-based, HEK293, CRE-luciferase reporter, bursicon stimulation | Drosophila bursicon receptor LGR2 (rickets) | 380,000 tested, 0.35% active | bursicon-stimulated, 4 h | inhibition, % at 9.99 µM;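 active means drop in luminescence signal, shown as inhibition above about 50% in the replicate tests, limit read from the data, passing the limit was not always enough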;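 further: agonist challenge used bursicon conditioned medium at about half maximal strength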
Mdm2-MdmX conf: Mdm2-MdmX complex disruptors, retested hits, confirmation, luminescence, single concentration. AID 489028, 2010. Mdm2-MdmX binding, luminescent assay. inhibition, % at 8 µM. 10,000 tested, 55% active. shares compounds with Mdm2 MdmX PPI; in the data active means inhibition above about 40%
FLuc counter: full-length luciferase signal inhibition, confirmation, counter-screen for Mdm2/MdmX interaction inhibitor project, cell-based, single concentration, SaOS-2 | inhibition, % at 8 µM | 6,200 tested, 77% active | SaOS-2 full-length luciferase counterscreen, luminescence | shares compounds with Mdm2 MdmX PPI;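 active means mean inhibition at 8 µM reaching about 37%, which flags the compound as non-specific, limit read from the data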;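 further: p53-null SaOS-2 cells with luciferase driven by a doxycycline-inducible promoter; compound on cells about two nights before reading with doxycycline added after day one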
The depositor's hits bear a star; x = no result shown.

SMILES | Peg3 prom inh | Mdm2 MdmX PPI | KKLEB cytotox | HSP90 inh | CF NFkB inh | LGR2 inh | Mdm2-MdmX conf | others
CC(=O)N(C)C[C@@H]1Oc2ncc(C#Cc3ccccc3)cc2C(=O)N([C@H](C)CO)C[C@H]1C | x | x | x | x | x | -8 | x
CCC(=O)c1ccc2c(c1)N(CCCN(C)C)c1ccccc1S2 | 2 | 55* | 2 | x | -22 | x | 15
COc1ccc2c(c1)N(C)/C(=C/c1cccc[n+]1C)S2 | 64* | 72* | 2 | -5 | -54 | -36 | 35 | FLuc counter=64*
COc1ccc(N2CCN(Cc3cc(=O)oc4cc(-c5ccccc5)c(O)cc34)CC2)cc1 | 70* | 89* | -10 | 1 | -2 | x | 59* | FLuc counter=22
CN(C)CC(=O)Nc1ccc2c(c1)[C@@H]1C[C@@H](CC(=O)N(C)C)O[C@H](CO)[C@@H]1O2 | x | x | x | x | x | -7 | x
CCN1CCN(Cc2ccc(NC(=O)c3ccc(C)c(NC(=O)c4nccn4C)c3)cc2C(F)(F)F)CC1 | -26 | 21 | 1 | x | 28 | 1 | x
O=C(CCl)Nc1ccc(-c2ccccc2)cc1 | 104* | 96* | -16 | 4 | 33 | x | 99* | FLuc counter=50*
COc1ccc(NC(=O)C#Cc2ccccc2)cc1OC | -192 | 57* | -14 | -2 | 27 | 1 | 34
NCC12CC3CC(C1)CC(c1ccc(Cl)cc1)(C3)C2 | 108* | 96* | -29 | -1 | 23 | 16 | 28
Cc1ccccc1S(=O)(=O)NCC[C@@H]1CC[C@@H](NC(=O)C2CCC2)[C@@H](CO)O1 | x | x | x | x | x | -16 | x
COCC(=O)N/N=C\c1cccc(OC)c1OC/C=C/c1ccccc1 | 17 | 55* | 5 | -1 | 4 | -3 | 38
Cc1cccc(NC(=S)N/N=C/c2ccc([N+](=O)[O-])s2)c1 | 4 | 67* | 16 | -5 | -14 | x | 18
CC(C)NC(=O)N(C)C[C@@H]1OCCCC[C@@H](C)Oc2ccc(NC(=O)CCCN(C)C)cc2C(=O)N([C@H](C)CO)C[C@H]1C | x | x | x | x | x | -4 | x
C[N+]1(C)CCC(OC(=O)C(O)(c2ccccc2)C2CCCC2)C1 (stereo not drawn) | -14 | 13 | 9 | x | -10 | -8 | x
COc1ccc(/C=C/c2cc(-c3ccc(C)cc3)o[n+]2C)cc1 | 67* | 74* | -62* | 3 | 56* | 46 | 96* | FLuc counter=51*
Cn1c(N)c(C(=O)COC(=O)c2cc(-c3ccccc3)nc3ccccc23)c(=O)n(C)c1=O | x | 66* | x | x | x | x | 29 | FLuc counter=60*
CCCc1sc(N/N=C/c2ccccn2)nc1-c1ccc(Br)cc1 | -52 | 75* | -23 | 3 | 24 | -16 | 24
O=C(c1ccc2c(c1)OCO2)N1CC2(C1)[C@H](c1ccccc1)[C@H](CO)N2C(=O)C1CCCC1 | x | x | x | x | x | -15 | x
CN1c2ccc(C#Cc3cccnc3)cc2[C@H]2[C@H](CCN2C(=O)Nc2cc(F)ccc2F)[C@@H]1CO | x | x | x | x | x | -9 | x
CCN(CC)C(=O)[C@H]1CC(CC(=O)NCC23CC4CC(CC(C4)C2)C3)C(=O)N2CCc3c([nH]c4ccccc34)[C@]12C (stereo partly drawn) | 4 | 69* | -10 | x | 25 | 6 | 23
COc1cc(OC)cc(-c2nnc(NC(=O)CCS(=O)(=O)c3ccc(F)cc3)o2)c1 | 33 | 59* | -23 | x | 46 | 12 | 55* | FLuc counter=65*
CCOC(=O)CCC(=O)Nc1ncnc2c1C(c1ccccc1)c1c(ccc3ccccc13)O2 (stereo not drawn) | 28 | 31 | -5 | x | 13 | 25 | x
COc1ccc(NS(=O)(=O)c2cc(NC(=O)c3ccc(=O)[nH]c3)ccc2N2CCCC2)cc1 | 38 | 82* | -14 | -2 | 17 | 4 | 73* | FLuc counter=43*
COc1ccc(-c2cccc([C@H]3[C@@H]4C=CC[C@@H](C)[C@@H]4C(=O)N3Cc3ccccc3)c2)cc1 | 12 | 18 | 4 | x | -8 | 7 | x
COc1ccc(NC(=O)N(C)C[C@H]2Oc3c(NC(=O)c4cnccn4)cccc3C(=O)N([C@H](C)CO)C[C@@H]2C)cc1 | x | x | x | x | x | 9 | x
SMILES | Peg3 prom inh | Mdm2 MdmX PPI | KKLEB cytotox | HSP90 inh | CF NFkB inh | LGR2 inh | Mdm2-MdmX conf | others
Cc1ccc(C)c(N2CCN(c3ncccc3[N+](=O)[O-])CC2)c1 | 36 | 73* | 3 | -5 | 25 | 32 | 23
O=C(COc1ccccc1)Nc1nc(-c2ccncc2)cs1 | -9 | 36 | -38 | -1 | 35 | -12 | x
CCC(C)Nc1nc(N)c([N+](=O)[O-])c(Nc2ccccc2OC)n1 (stereo not drawn) | 60* | 59* | -9 | 0 | 36 | 11 | 24
O=C(Cc1ccccc1Cl)Nc1cccc(S(=O)(=O)N2CCCCCC2)c1 | 15 | 14 | 2 | x | -2 | 16 | x
CNC[C@H]1Oc2ccc(NS(=O)(=O)c3c(C)noc3C)cc2C(=O)N([C@@H](C)CO)C[C@@H]1C | x | x | x | x | x | 11 | x
CCCC(=O)Nc1ccc2c(c1)C(=O)N(C)[C@@H]1CC[C@H](CC(=O)NCC3CC3)O[C@@H]1CO2 | x | x | x | x | x | 17 | x
C#CCOCCOCCOCCNc1nc(N2CCN(C(=O)CCCCCCCCCCNC(=O)[C@H](CCCCN)n3cc(C)nn3)CC2)nc(N2CCN(C(=O)CCCCCCCCCCNC(=O)[C@@H]([C@H](C)O)n3cc(C)nn3)CC2)n1 | 50* | 78* | 11 | x | -3 | x | 4
COc1ccc(OC)c(C(=O)c2ccc(C(=O)Nc3ccc4ccccc4c3)cc2)c1 | -33 | 12 | -4 | 1 | 3 | 0 | x
O=C(c1cnn2c(C(F)(F)F)cc(-c3cccs3)nc12)N1CCN(C(c2ccccc2)c2ccccc2)CC1 | 18 | 62* | -15 | -2 | 14 | x | 59* | FLuc counter=68*
Cc1cc(CC(C)C)n(-c2nc3ccccc3c(=O)n2OCC(=O)N(C)C)n1 | -104 | 29 | 6 | 9 | 1 | x | x
CN1C(=O)c2cc(NC(=O)Cc3cccs3)ccc2OC[C@@H]2O[C@@H](CC(=O)O)CC[C@H]21 | x | x | x | x | x | 8 | x
O=S1(=O)CCOC[C@H](Cc2ccccc2)N1Cc1cccc(C(F)(F)F)c1 | 18 | 15 | -3 | x | -4 | -9 | x
CCN(CC)CCN1c2ccccc2Sc2ccc3ccccc3c21 | -25 | 56* | -2 | 3 | 23 | 9 | 37 | FLuc counter=75*
